The results in this text go back to PubChem BioAssay (NCATS).

Results filed as inconclusive are left out. Active and inactive are the calls of the source. Calls come from the whole dose curve; as a rule, active = well fitted inhibition curve with a large enough effect; inconclusive = small, poorly fitted or top-dose-only effect; inactive = no such curve, though single readings can be large or run the other way.

The test can be described thus: P-glycoprotein substrates identified in KB-3-1 adenocarcinoma cell line, qHTS therapeutic library screen (AID 1346986). Note: nearly all actives have a fitted effect of over 60% in size. To be noted: KB-3-1 parental cells viability, CellTiter-Glo, 72 h; series mostly up to 44.5 µM. The method, boiled down:
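Dose-response cytotoxicity, KB-3-1 vs P-gp-high KB-8-5-11, no colchicine in assay medium. Read: CellTiter-Glo at 72 h.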
Background: In qHTS, concentration-response curves come from the screen itself.
Regarding `C/C=C(/C)C(=O)O[C@@H]1C[C@@H](OC(=O)/C(C)=C\C)[C@@]2(C)C3C(=O)C=C(C)C2C3C1(C)C`, the “outcome” value was “inactive [at 17.4 µM]”.

As to `CCOC(=O)C1=C(N)Oc2ccc(Cl)cc2C1C(C#N)C(=O)OCC` (stereo not drawn), the result was inactive.

For the compound `C[C@H]1CC[C@@]2(OC1)O[C@H]1CC3C4CC[C@H]5C[C@@H](O)CC[C@]5(C)C4CC(=O)[C@]3(C)[C@H]1[C@@H]2C` (stereo partly drawn), the “outcome” value was “inactive [at 17.4 µM]”.

As to `CC1OC(OC2C(OC3C(O[C@H]4CC[C@@]5(C)C(CC[C@]6(C)C5C(=O)CC5=C7CC(C)(C)CC(O)[C@]7(C)CC[C@]56C)C4(C)C)OC(C(=O)O)C(O)C3O)OCC(O)C2O)C(O)C(O)C1O` (stereo partly drawn), the outcome is “inactive [at 9.29 µM]”.

For `CCC/C=C/C=C/C1CC(O)C(O)C(=O)C1CO` (stereo not drawn), the outcome was inactive.

Consider `CC1(C)CC[C@]2(C(=O)O[C@@H]3O[C@H](CO)[C@@H](O)[C@H](O)[C@H]3O)CC[C@]3(C)C(=CCC4[C@@]5(C)CC[C@H](O[C@@H]6O[C@H](C(=O)O)[C@@H](O)[C@H](O)[C@H]6OC6OC(CO)C(O)C(O)C6O)C(C)(C)C5CC[C@]43C)[C@@H]2C1` (stereo partly drawn), for which the outcome was “inactive [at 9.29 µM]”.

Consider `Cc1ncc([N+](=O)[O-])n1C[C@H](O)CN1CCOCC1`, for which the result was inactive.

Regarding `CC1(C)CC[C@]2(C(=O)O[C@@H]3O[C@H](CO[C@@H]4O[C@H](CO[C@@H]5O[C@H](CO)[C@H](O)[C@H](O)[C@H]5O)[C@@H](O)[C@H](O)[C@H]4O)[C@@H](O)[C@H](O[C@@H]4O[C@H](CO)[C@@H](O)[C@H](O)[C@H]4O)[C@H]3O)[C@H](O)C[C@]3(C)C(=CCC4[C@@]5(C)CC[C@H](O[C@@H]6OC[C@@H](O)[C@H](O)[C@H]6O)[C@@](C)(C(=O)O)C5CC[C@]43C)[C@@H]2C1` (stereo partly drawn), the outcome was “inactive [at 9.29 µM]”.
